Among the data in PubChem BioAssay AID1446 (The Scripps Research Institute Molecular Screening Center, 2008) are inhibition values, retold here.

About 2,400 (1.1%) of roughly 220,000 compounds were called active. The full list was thinned out, with actives kept by preference. Unmarked numbers belong to inactive results.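 The calls were made as follows: active = inhibition above the campaign mean plus 3 SD over all tested compounds (cut at about 24% in these data); inactive = the rest.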

This assay can be described thus: reduced viability of JAK2V617F-dependent Ba/F3 cells, primary screen, JAK2V617F inhibitor project, cell-based, Ba/F3 EpoR-JAK2V617F, luminescence (AID 1446).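 Also: cytokine-independent growth of Ba/F3 cells driven by EpoR plus mutant JAK2; 0% = DMSO-treated cells and 100% = JAK inhibitor I control.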 The following applies: ATP luminescence, at 5.6 µM, hits give high values.
On to `C/[N+]([O-])=C\c1ccc([N+](=O)[O-])o1`, for which the inhibition is -0.25%. To `N#Cc1ccc(OCc2nnc(-c3ccc([N+](=O)[O-])cc3)o2)cc1` belongs 1.03%.

On to `COc1ccc(NC(=O)/C(Cl)=C(/Cl)S(=O)Cc2ccc(C)cc2)cn1` (centres undefined), for which the inhibition was 100% (active). To `CCC(=O)N1CCCc2ccccc21` belongs -4.91%; to `CCOc1ccc(C2c3[nH]c4ccccc4c3CCN2Cc2cccn2-c2ncccn2)cc1` (centres undefined), -1.83%; to `Cc1n[nH]c(=O)n1-c1ccc(C(C)C)cc1`, 0.05%. To `CCOC(=O)C1(S(=O)(=O)c2ccccc2)CCN(Cc2ccccc2)CC1` belongs 0.13%; to `Cc1ccc(-c2cnc(NC(=O)CCC(=O)N(C)Cc3ccccc3)n2C)cc1`, 40.1% (active). To `CC1CCCN(S(=O)(=O)c2ccc(C(=O)Nc3nnc(-c4ccncc4)o3)cc2)C1` (centres undefined) belongs -1.33%; to `COc1ccc(C(=O)C[n+]2ccc(C)cc2)cc1`, -3%; to `Cc1nccn1CC(=O)N/N=C/c1ccc(O)c(O)c1`, -3.5%.

`C=CCOC(=O)C1=C(C)NC(SCC(=O)OCC)=C(C#N)C1c1ccc(C)cc1` (centres undefined): the inhibition was -0.33%. The figure for `COc1ccc(/C=C/CN2CCCC(C(=O)c3cc(F)ccc3F)C2)cc1` (centres undefined) is 0%; for `O=C(N/N=C/c1c[nH]c2ccccc12)c1cc2ccccc2o1` it is 0.06%; for `CC(C)C(=O)Nc1oc(-c2ccccc2)cc1C#N` it is 0.17%. For `CC(C)(C)NC(=O)COC(=O)c1cc(Br)ccc1Cl`, the inhibition is -5.58%. To `O=c1[nH]c(CSc2ccccc2)nc2c1oc1ccccc12` belongs -0.61%; to `COc1cc2c(cc1O)[C@H](Cc1ccc(Oc3cc(C[C@@H]4NCCc5cc(OC)c(O)cc54)ccc3O)cc1)NCC2`, 1.92%; to `CN(C)c1cc[n+](Cc2ccccc2)cc1`, 87.3% (active). The figure for `O=S1(=O)CCC(NC(=S)SCc2ccccc2Br)C1` (centres undefined) is -4.11%; for `Cc1ccc(NC(=S)N(CCCN2CCC(C)CC2)Cc2ccco2)cc1` it is 25.4% (active); for `Cc1cc(C)cc(OCC(=O)Nc2ccc(S(=O)(=O)Nc3ccccn3)cc2)c1` it is -4.41%. The figure for `C/C(CC(C)C)=N\Oc1nc(C)cc(C)n1` is -2.21%; for `Cc1nc2ccc(C(=O)O)cc2[nH]1` it is -7.6%. For the compound `CC(C)(C)c1ccc(Oc2ccc(N)cc2)cc1`, the inhibition is 33.3% (active).

For the compound `CC1=C/C(=N\S(=O)(=O)c2ccccc2)C(C(C)C)=CC1=O`, the inhibition is -3.55%. To `Cn1ccc(=Nc2ccc(NC(=O)c3ccc(N=c4ccn(C)c5ccc([N+](=O)[O-])cc45)cc3)cc2)cc1` belongs 34.4% (active). Consider `CC(C)(C)OC(=O)NCCCCCC(=O)N/N=C/c1coc2ccccc2c1=O`, for which the inhibition was 0.8%. The figure for `O=C(CCl)N(Cc1cccc([N+](=O)[O-])c1)c1cccc(Cl)c1` is 84.1% (active).

As a reminder, the inhibition is the drop in the measured response relative to a control, in per cent.
